# How the values were obtained:
# Experiment in all cases: DAPPL (digital affinity profiling via proximity ligation, sequencing); 10 mM Tris-HCl pH 7.5, 50 mM NaCl, 1 mM DTT, 4% glycerol, room temperature, 30 min; GST-TFs on glutathione beads, 16-mer random dsDNA library, 0.1% formaldehyde crosslink after washing; high values mean tight binding
# [1] = biological target: T1, GABPA (Homo sapiens, UniProt Q06546 1-454); conditions: protein: recombinant; tags: N-terminal GST; dsDNA, one strand shown
# T1 sequence: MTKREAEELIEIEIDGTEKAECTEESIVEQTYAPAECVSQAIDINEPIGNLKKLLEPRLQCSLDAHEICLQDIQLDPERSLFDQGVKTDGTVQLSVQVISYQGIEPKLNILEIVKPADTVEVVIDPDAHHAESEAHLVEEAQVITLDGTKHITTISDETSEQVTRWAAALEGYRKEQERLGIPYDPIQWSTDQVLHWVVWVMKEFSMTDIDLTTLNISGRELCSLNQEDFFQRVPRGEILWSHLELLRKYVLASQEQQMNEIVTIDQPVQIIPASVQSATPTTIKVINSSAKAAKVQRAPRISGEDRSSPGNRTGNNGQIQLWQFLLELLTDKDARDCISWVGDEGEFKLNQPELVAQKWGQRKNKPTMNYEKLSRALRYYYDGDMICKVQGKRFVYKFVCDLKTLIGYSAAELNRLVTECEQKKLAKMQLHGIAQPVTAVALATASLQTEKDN
# Summary of the method: (§1)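 Sequencing on an Illumina NextSeq500 followed washing, crosslinking with 0.1% formaldehyde, proximity ligation (BsaI/T4 ligase, 1 h, 37 °C) and PCR amplification of pools that had been incubated for 30 min at room temperature with 200 nmole of a random double-stranded 16-mer DNA library in Tris/NaCl/DTT/glycerol buffer. Each pool held DNA-barcoded human transcription factors, expressed in yeast as GST fusions and captured on glutathione beads, plus a tag-only sample. Binding signal is a hexamer's read frequency for a factor divided by its frequency in the tag-only sample.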
# [2] = biological target: HSF1 (Homo sapiens, UniProt Q00613 1-529); conditions: protein: recombinant; tags: N-terminal GST; chain copies: 3; dsDNA, one strand shown
# HSF1, sequence (Q00613 whole entry): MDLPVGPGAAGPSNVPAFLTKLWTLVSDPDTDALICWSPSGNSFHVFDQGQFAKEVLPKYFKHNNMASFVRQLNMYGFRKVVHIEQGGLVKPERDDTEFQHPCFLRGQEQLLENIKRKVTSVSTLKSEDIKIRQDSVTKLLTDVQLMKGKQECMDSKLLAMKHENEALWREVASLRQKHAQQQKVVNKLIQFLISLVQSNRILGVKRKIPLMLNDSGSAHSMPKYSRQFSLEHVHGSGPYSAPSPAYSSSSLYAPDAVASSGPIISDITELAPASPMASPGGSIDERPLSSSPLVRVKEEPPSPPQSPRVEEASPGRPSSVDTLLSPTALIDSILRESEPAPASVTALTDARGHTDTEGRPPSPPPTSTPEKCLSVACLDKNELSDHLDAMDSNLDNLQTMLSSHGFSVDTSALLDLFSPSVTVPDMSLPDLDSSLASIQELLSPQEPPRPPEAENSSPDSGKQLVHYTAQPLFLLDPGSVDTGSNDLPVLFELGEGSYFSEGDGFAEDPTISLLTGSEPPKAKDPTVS
# Summary of the method: as §1
# [3] = biological target: T2, ELK4 (Homo sapiens, UniProt P28324-2 1-405); conditions: protein: recombinant; tags: N-terminal GST; dsDNA, one strand shown
# T2 sequence: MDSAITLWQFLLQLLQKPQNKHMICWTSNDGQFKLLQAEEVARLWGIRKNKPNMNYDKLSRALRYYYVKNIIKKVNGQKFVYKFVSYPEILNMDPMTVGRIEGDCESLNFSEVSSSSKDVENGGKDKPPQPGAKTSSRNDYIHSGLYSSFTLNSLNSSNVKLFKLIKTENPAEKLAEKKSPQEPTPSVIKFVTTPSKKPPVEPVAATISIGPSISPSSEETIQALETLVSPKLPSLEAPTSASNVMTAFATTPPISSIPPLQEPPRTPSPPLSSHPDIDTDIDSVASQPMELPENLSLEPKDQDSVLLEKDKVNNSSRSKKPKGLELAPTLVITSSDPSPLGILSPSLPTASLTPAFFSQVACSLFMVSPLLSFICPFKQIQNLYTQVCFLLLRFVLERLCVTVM
# Summary of the method: as §1
# [4] = biological target: T3, ETV2 (Homo sapiens, UniProt O00321 1-342); conditions: protein: recombinant; tags: N-terminal GST; dsDNA, one strand shown
# T3 sequence: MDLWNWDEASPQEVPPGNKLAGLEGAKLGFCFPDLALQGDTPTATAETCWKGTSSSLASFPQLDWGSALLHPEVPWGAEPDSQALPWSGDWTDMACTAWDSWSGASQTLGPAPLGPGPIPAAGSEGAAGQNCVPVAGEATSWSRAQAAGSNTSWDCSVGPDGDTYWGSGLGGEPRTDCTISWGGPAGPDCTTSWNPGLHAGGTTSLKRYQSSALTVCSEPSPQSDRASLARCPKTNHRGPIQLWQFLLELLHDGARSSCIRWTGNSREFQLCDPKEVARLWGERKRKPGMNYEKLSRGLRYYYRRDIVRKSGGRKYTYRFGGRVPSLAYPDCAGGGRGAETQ
# Summary of the method: as §1
# [5] = biological target: T4, ERF (Homo sapiens, UniProt P50548 1-548); conditions: protein: recombinant; tags: N-terminal GST; dsDNA, one strand shown
# T4 sequence: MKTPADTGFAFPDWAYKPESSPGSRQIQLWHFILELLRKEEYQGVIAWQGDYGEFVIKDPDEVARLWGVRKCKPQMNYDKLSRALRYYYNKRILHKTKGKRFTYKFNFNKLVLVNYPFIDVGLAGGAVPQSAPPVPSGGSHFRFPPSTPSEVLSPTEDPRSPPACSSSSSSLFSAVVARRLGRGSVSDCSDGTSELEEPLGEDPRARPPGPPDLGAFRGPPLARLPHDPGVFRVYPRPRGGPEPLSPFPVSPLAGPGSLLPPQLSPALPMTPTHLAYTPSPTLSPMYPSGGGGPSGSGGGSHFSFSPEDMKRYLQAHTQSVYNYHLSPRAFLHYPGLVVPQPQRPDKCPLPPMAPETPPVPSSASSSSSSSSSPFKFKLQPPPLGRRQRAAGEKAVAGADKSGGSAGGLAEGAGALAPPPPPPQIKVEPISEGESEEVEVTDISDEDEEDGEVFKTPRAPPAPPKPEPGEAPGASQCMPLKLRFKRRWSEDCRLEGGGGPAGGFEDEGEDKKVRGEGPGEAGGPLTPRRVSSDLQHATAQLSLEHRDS
# Summary of the method: as §1
# [6] = biological target: T5, ETS2 (Homo sapiens, UniProt P15036 1-469); conditions: protein: recombinant; tags: N-terminal GST; dsDNA, one strand shown
# T5 sequence: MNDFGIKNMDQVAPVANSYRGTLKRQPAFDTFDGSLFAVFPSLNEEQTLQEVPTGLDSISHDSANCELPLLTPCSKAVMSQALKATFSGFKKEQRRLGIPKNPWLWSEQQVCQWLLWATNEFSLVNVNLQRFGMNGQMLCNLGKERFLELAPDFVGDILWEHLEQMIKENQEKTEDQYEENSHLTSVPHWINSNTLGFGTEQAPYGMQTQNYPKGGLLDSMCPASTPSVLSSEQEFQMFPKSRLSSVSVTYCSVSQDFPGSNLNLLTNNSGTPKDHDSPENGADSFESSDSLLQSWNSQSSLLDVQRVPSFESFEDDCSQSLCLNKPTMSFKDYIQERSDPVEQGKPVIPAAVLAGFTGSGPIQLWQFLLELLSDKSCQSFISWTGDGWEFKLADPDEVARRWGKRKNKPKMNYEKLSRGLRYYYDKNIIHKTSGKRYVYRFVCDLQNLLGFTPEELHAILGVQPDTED
# Summary of the method: as §1
# [7] = biological target: T6, ETV7 (Homo sapiens, UniProt Q9Y603 1-341); conditions: protein: recombinant; tags: N-terminal GST; dsDNA, one strand shown
# T6 sequence: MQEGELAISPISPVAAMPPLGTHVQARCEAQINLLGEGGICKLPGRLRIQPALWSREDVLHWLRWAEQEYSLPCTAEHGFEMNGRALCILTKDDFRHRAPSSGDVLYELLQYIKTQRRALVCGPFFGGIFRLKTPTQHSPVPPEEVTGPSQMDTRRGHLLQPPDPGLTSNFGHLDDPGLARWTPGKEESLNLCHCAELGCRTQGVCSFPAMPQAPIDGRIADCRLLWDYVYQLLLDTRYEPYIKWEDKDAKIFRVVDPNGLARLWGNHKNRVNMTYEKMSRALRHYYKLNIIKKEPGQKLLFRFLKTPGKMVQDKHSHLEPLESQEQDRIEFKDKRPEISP
# Summary of the method: as §1
sequence,measurement,setting,value
GCCTAG,binding signal,[1],"1.02 fold enrichment (6-mer frequency, TF over GST control)"
same,binding signal,[2],"1.21 fold enrichment (6-mer frequency, TF over GST control)"
same,binding signal,[3],"1.03 fold enrichment (6-mer frequency, TF over GST control)"
same,binding signal,[4],"1.08 fold enrichment (6-mer frequency, TF over GST control)"
same,binding signal,[5],"1.06 fold enrichment (6-mer frequency, TF over GST control)"
same,binding signal,[6],"1 fold enrichment (6-mer frequency, TF over GST control)"
same,binding signal,[7],"1 fold enrichment (6-mer frequency, TF over GST control)"
